Consider 40 compounds from publication PMC8159961, “Exploring protein hotspots by optimized fragment pharmacophores” (Nature Communications, 2021).

Unmarked numbers belong to inactive results. How the calls were made is not given here.

The assay deals with 5-HT1A receptor (human, UniProt P08908). The assay is described as follows: primary screen, binary call; higher = more effect of the substance. Set-up: hit call from the mean of at least two separate experiments. Conditions: 10 µM. The procedure: GPCR radioligand binding assays were performed in HEK293 cells with stable expression of human 5-HT1A, 5-HT6, and 5-HT7b receptors (prepared with the use of Lipofectamine 2000). Non-specific binding was defined with 10 µM of 5-HT in 5-HT1AR and 5-HT7R binding experiments, whereas 10 µM of mianserin was used in 5-HT6R assays, respectively. Each compound was tested at 10 µM concentration. Results were expressed as means of at least two separate experiments.
5-HT1A receptor, sequence (P08908 whole entry, looked up): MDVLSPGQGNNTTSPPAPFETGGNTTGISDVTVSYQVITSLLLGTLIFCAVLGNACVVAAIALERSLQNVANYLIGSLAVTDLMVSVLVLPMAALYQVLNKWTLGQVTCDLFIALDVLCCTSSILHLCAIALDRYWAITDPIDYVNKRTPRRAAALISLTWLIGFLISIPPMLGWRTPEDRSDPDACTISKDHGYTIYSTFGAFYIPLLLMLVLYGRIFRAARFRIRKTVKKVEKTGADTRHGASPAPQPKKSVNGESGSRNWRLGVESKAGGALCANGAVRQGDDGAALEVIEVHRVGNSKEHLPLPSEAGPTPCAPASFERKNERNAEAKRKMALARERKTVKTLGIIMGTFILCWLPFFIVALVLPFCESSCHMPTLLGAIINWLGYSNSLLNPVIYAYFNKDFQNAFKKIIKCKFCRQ
With `N[C@H]1c2ccccc2C[C@H]1CO`, the 5-HT1 was 0.

For the compound `Brc1ccc(-c2ccon2)cc1`, the 5-HT1 was 0. As for `CS(=O)(=O)c1ccc(N2CCNCC2)cc1`, the 5-HT1 is 0. `Oc1ccc(-n2cncn2)cc1`: the 5-HT1 was 0. The same measure for `CS(=O)(=O)c1ccc(OC(F)(F)F)cc1`: 0. Turning to `Nc1ccc(SC(F)F)cc1`, the 5-HT1 was 0. The same measure for `O=C(O)c1cccc(Nc2ncccn2)c1`: 0. The figure for `NC1CCc2ccccc21` (stereo not shown) is 0. The same measure for `c1ccc2oc(C3CCCNC3)nc2c1` (stereo not shown): 1 (active). Consider `C1=C[C@H]2O[C@@H]1c1ccccc12`, for which the 5-HT1 was 0.

On to `Oc1ccc(C2CCNCC2)cc1`, for which the 5-HT1 is 0. The same measure for `O=C1CNCCN1c1ccccc1`: 0; for `CC(=O)c1sc(-c2ccc(O)cc2)nc1C`: 0. With `O=C1CCN(c2ccncc2)CC1`, the 5-HT1 is 0.

As for `O=C(O)C1CCN(c2ncccn2)CC1`, the 5-HT1 was 0.

As for `Fc1ccc2c(C3CCNCC3)c[nH]c2c1`, the 5-HT1 is 1 (active). The same measure for `CC(=O)c1ccc2c(c1)CCCN2`: 0; for `CCN(CC)c1cccc(C)c1`: 0. The same measure for `O=C(c1ccccc1)N1CCC(CO)CC1`: 0; for `Cc1ccc(-c2ccc(O)cc2)cc1`: 0. The figure for `O=C(CN1CCCC1)c1ccccc1Cl` is 1 (active); for `O=C1NC2(CCCC2)Nc2ccccc21` it is 0. On to `Oc1cnc(-c2ccccc2)nc1`, for which the 5-HT1 was 0.

For the compound `Cc1cnc(C(F)(F)F)cn1`, the 5-HT1 is 0. As for `COc1ccccc1CC1CCNCC1.Cl`, the 5-HT1 was 1 (active). In the case of `Cc1cc(C)c2c(=O)[nH]n(C)c2n1`, the 5-HT1 is 0.

For `c1ccc(-c2ccncc2)cc1`, the 5-HT1 was 0. The same measure for `NC(=O)N1CCC(C(=O)O)CC1`: 0; for `O=C1CCCc2occc21`: 0. The figure for `CC1C(=O)NC(=O)N1c1ccc(Cl)cc1` (stereo not shown) is 0; for `O=C(NC1CC1)c1ccccc1O` it is 0.

Regarding `Cn1nc(C(F)(F)F)cc1O`, the 5-HT1 was 0.

As to `c1ccc2sc(N3CCNCC3)nc2c1`, the 5-HT1 is 1 (active). The same measure for `CC(CN)N1CCc2sccc2C1` (stereo not shown): 0; for `Nc1ccc(-c2ccccc2)cc1C(=O)O`: 0; for `Cc1ccc(C)n1Cc1ccccc1Cl`: 0.

For the compound `COc1ccccc1N1CCNCC1`, the 5-HT1 is 1 (active). The figure for `Cc1nccn1Cc1cccc(C#N)c1` is 0. Turning to `c1cnc2c(c1)NCCC2`, the 5-HT1 is 0.

In the case of `CCc1ccc(NC2=NCCCS2)cc1`, the 5-HT1 was 0.
